# High-throughput results from PubChem BioAssay.
# SW480 rerep = DNA re-replication induction in SW480 cells | SW480 DNA re-replication, Hoechst DNA content imaging, 48 h | Potency, µM (doses to about 46.1 µM), for the others: at the top dose re-replication activation, hits mostly activators | 1.8% of 340,000 active; further: potency means the concentration at half of the fitted maximal effect; % of control where 0% means no effect; nearly all actives have a fitted effect of over 55% in size
#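 Treated cells incubate 48 hr (37 C, 5% CO2), are stained 40 min with Hoechst, and nuclear fluorescence is enumerated; a rise in nuclei with high DNA signal marks re-replication.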
# KB-V1 cytotox = kills drug-selected multidrug resistant KB-V1 cells; 3.4% of 400,000 active; KB-V1 MDR cells viability, CellTiter-Glo, 72 h; AID 1347076; Potency, µM (doses to about 46.1 µM), actives largely listed as cytotoxic; further: potency means the concentration at half of the fitted maximal effect; on the % scale 0 is the no-effect control and ±100 the full control effect; nearly all actives have a fitted effect of over 60% in size
#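 qHTS viability screen in drug-selected KB-V1 MDR cells: 72 h compound treatment at 37 degrees C, ATP luminescence end point.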
# KCNH2 WT inh = KCNH2 (human, wildtype) channel inhibition | Q12809 | U2OS, BacMam KCNH2, thallium flux FluxOr; stronger effect = lower value | activity change, % at 1.84 µM | 0.37% of 340,000 active;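 active means maximum activity change below -70%; inconclusive means maximum activity change between -70% and -50%; inactive means maximum activity change above -50%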; further: on the % scale 0 is the no-effect control and ±100 the full control effect
#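 U2OS cells transduced with wild-type KCNH2 virus are loaded with FluxOr dye for 45 min, and thallium flux is measured in kinetic reads before and after stimulation buffer. Rate constants are normalized to DMSO controls.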
# MCF10A rereplic = inducers of DNA re-replication in MCF 10A breast cells. AID 624296. MCF 10A DNA re-replication, Hoechst nuclear intensity, 48 h. Potency, µM (series often up to 46.1 µM), for the others: at the top dose activity, positive = re-replication, usual class: activators. 2.9% of 350,000 active; further: potency means the concentration at half of the fitted maximal effect; % of control where 0% means no effect; nearly all actives have a fitted effect of over 50% in size
# KCNH2 3.1 inh = inhibitors of human KCNH2 3.1 potassium channel isoform; activity change, % (tested at about 1.8 µM); U2OS KCNH2 3.1, thallium flux FluxOr; stronger effect = lower value; 0.95% of 340,000 active;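 active means maximum activity change below -70%; inconclusive means maximum activity change from -70% to -50%; inactive means maximum activity change above -50%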;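 further: thallium influx rate constant from kinetic fluorescence after stimulation buffer; on the % scale 0 is the no-effect control and ±100 the full control effect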
#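 Thallium flux read-out: FluxOr dye with Red40 quencher in HBSS/HEPES, 45 min at RT. Rate constants from kinetic reads were normalized to positive and negative DMSO controls. Cells: U2OS virally expressing the 3.1 isoform.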
# KB-3-1 cytotox = KB-3-1 parental cell cytotoxicity | 1.4% of 400,000 active | KB-3-1 viability, CellTiter-Glo ATP luminescence, 72 h | Potency, µM (titrated, usually from 46.1 µM), hits mostly cytotoxic; further: potency means the concentration at half of the fitted maximal effect; on the % scale 0 is the no-effect control and ±100 the full control effect; nearly all actives have a fitted effect of over 60% in size
#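 72 h, 37 °C compound treatment of KB-3-1 parental cells; CellTiter-Glo added, 10 min, luminescence read. Data corrected against DMSO-only plates and normalized before curve fitting.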
# * hit, by the source's call; i = inactive; ? = inconclusive; . = no result shown; [ ] = dose if it differs, or a comment. Rows were chosen to be rich in hits. Some 7.6% of all compounds tested hit in one or more screens of this group. Unless noted, the call rests on the fitted dose curve; in most records, active means well fitted curve in the direction sought with a large enough effect; inconclusive means small, poorly fitted or top-dose-only effect, or another doubt; inactive means no such curve, though single readings can be large; an effect the other way counts as inactive or inconclusive.
SMILES,SW480 rerep,KB-V1 cytotox,KCNH2 WT inh,MCF10A rereplic,KCNH2 3.1 inh,KB-3-1 cytotox
Cc1nc(SCCc2ccccc2)[nH]c(=O)c1C,?,3.26µM*,8.5,-5.3%,-2.5,3.26µM*
CC(C)COc1cccc(C(=O)Nc2ccc(N3CCOCC3)cc2N2CCOCC2)c1,15.3%,i,-13.2,?,-18.3,i
CCN=C1SC(CC(=O)NC(C)c2ccccc2)C(=O)N1CC (centres undefined),-0.1%,i,i,-4.4%,-1.1,i
CCN(C(=O)COC(=O)CNC(=O)c1ccc2ccccc2c1)C1CCS(=O)(=O)C1 (centres undefined),-35.0%,i,-7.0,5.8µM*,-1.8,i
CCCCOc1cccc(C(=O)Nc2sc3c(c2C(=O)OCC)CCCC3)c1,.,i,.,.,.,i
COc1ccc(CNC(=O)C2CCN(c3nc(-c4ccccc4)nc4c3CCC4)CC2)cc1,3.0%,.,15.0,?,?,.
Cc1cc(F)ccc1NCc1ccccc1-c1nnc(-c2ccccc2Cl)o1,.,i,.,.,.,i
FC(F)(F)c1ccc(-c2csc(-c3ccno3)n2)cc1,6.0%,i,0.5,12.9%,-22.6,i
CCOc1ccc2cc(C#N)c(SCC(=O)OCc3ccccc3)nc2c1,.,i,.,.,.,i
CCOc1ccc(S(=O)(=O)N2CCc3cc(OC)c(OC)cc3C2)cc1,-689.3%,2.31µM*,3.4,-46.0%,8.9,i
O=C(c1ccc2nc[nH]c2c1)N1CCc2ccccc2C1,-1.1%,i,9.2,2.9%,-6.1,i
Cc1cc(Br)ccc1OCCn1ccnc1,1.7%,16.4µM*,8.4,9.2%,26.5,i
COc1ccc(NC(=O)COC(=O)c2c3c(nc4ccccc24)CCCC3)cc1Cl,-7.4%[9.22 µM],16.4µM*,-1.7,?,-15.3,i
CCOc1ccc(NC(=O)CN(C)C(=O)C2CCCC2)cc1OCC,-42.5%,i,-12.2,0.651µM*,-7.7,i
CC(C)NC(=O)N(C)C[C@H]1Oc2ccc(NS(=O)(=O)c3cn(C)cn3)cc2C(=O)N([C@H](C)CO)C[C@@H]1C,-0.7%,i,-5.2,1.9%,19.5,i
CCOC(=O)c1cc([N+](=O)[O-])cc([N+](=O)[O-])c1Sc1ncnc2nc[nH]c12,11.6µM*,?,0.6,?,-1.3,?
COc1cccc(/C=C(\C)C(=O)c2c(C)cc(C)[nH]c2=O)c1OC,-9.1%,i,.,-15.8%,-5.0,i
O=C(Nc1ccc2c(c1)CCC2)c1cccc(OC(F)F)c1,4.3%,i,-3.7,0.2%,-3.8,i
COc1ccc(C(CCNCc2ccc(OC(C)C)cc2)C(C)C)cc1 (centres undefined),18.6%,14.6µM*,23.1,-11.6%,-23.0,i
COc1cccc(Nc2ncccc2C(=O)Nc2ccccc2)c1,?,i,12.0,23.1µM*,-15.0,i
CSc1nc2ccc(S(=O)(=O)N3CCCCC3)cc2s1,-7.2%,?,-13.2,-0.8%,-2.4,?
COC(=O)c1ccc(/C=N\N2CCN(Cc3ccc(C)cc3)CC2)cc1,-0.2%,8.2µM*,-11.0,3.1%,-34.8,i
CN1CCN(S(=O)(=O)c2cccc(C(=O)N(Cc3ccccc3)c3ccccc3)c2)CC1,-0.7%,?,16.0,14.7%,13.1,i
CCOC(=O)c1c(C)oc2ccc(N(C(=O)Oc3ccccc3)S(=O)(=O)c3ccccc3)cc12,.,?,.,.,.,i
NS(=O)(=O)c1ccc(NNC(=O)c2ccccc2C(=O)O)cc1,-19.1%,i,-2.2,-0.8%,21.4,i
